Screening data deposited in PubChem by National Center for Advancing Translational Sciences (NCATS).
RGS12 GoLoco inh = RGS12 GoLoco-Gai1 interaction inhibition. Potency, µM (titrated, usually from 61.6 µM), usual class: inhibitors. P63096. 230,000 compounds, 0.44% hits. Gai1:RGS12 GoLoco peptide FP, rhodamine, 10 min; active means well fitted inhibition curve with a large enough effect, not every such curve was filed as active; inactive means no such curve, though single readings can be large or run the other way; further: nearly all actives have a fitted effect of over 30% in size
Target sequence (P63096 whole entry, looked up): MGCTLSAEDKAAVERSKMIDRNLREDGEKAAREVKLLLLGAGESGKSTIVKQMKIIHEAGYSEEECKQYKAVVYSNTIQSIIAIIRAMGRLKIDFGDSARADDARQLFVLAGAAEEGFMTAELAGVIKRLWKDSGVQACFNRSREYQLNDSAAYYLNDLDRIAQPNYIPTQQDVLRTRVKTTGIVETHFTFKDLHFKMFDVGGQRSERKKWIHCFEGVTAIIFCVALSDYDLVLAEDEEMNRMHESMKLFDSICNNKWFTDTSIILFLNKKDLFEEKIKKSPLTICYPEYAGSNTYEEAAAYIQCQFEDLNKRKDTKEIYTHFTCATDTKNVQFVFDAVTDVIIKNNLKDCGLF
HttQ103 aggreg = inhibitors of mutant huntingtin aggregate formation in PC12 cells; Potency, µM (doses to about 46.1 µM), hits mostly inhibitors; PC12 HttQ103-GFP aggregates, Acumen cytometry, 40 h; 220,000 compounds, 1.1% hits; active means well fitted curve in the direction sought with a large enough effect; inconclusive means small, poorly fitted or top-dose-only effect, or another doubt; inactive means no such curve, though single readings can be large; an effect the other way counts as inactive or inconclusive; further: nearly all actives have a fitted effect of over 60% in size
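Compounds (qHTS titration) were added to PC12 cells expressing an ecdysone-driven HTT exon 1 Q103–GFP fusion after induction with 100 nM tebufenozide. Aggregate formation was measured as GFP objects in cell lysates.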
ALDH1A1 block = inhibitors of human aldehyde dehydrogenase 1A1 | 220,000 compounds, 7.3% hits | P00352 | Potency, µM (top dose mostly 75.3 µM), usual class: inhibitors | AID 1030 | Purified ALDH1A1, NADH fluorescence, propionaldehyde substrate
HPGD inh = inhibitors of human 15-hydroxyprostaglandin dehydrogenase (HPGD). P15428. purified HPGD, NADH fluorescence kinetic, PGE2 substrate. Potency, µM, most hits filed as inhibitors. 150,000 compounds, 4.3% hits. AID 894
Target sequence (P15428 whole entry, looked up): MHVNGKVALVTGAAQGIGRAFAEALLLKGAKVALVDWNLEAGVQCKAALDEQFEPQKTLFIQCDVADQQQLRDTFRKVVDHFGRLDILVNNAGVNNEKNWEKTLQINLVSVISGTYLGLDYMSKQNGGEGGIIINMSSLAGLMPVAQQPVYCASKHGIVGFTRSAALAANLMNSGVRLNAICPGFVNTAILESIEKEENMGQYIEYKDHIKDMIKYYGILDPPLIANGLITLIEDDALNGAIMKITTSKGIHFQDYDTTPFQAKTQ
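NADH formation kinetics: reaction with 30 uM PGE2 and 1 mM NAD+ (final), 20 nM enzyme, Tris-HCl pH 8 with Tween 20, after 15 min compound preincubation at room temperature. Fluorescence change, last versus first of five reads.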
HTT ATP protect = protects HTT-Q103 PC12 cells, measured by ATP; PC12 HTT-Q103 induced, cytoprotection, ATP luminescence, 40 h; AID 1471; Potency, µM (titrated, usually from 56.4 µM), actives largely listed as activators; 230,000 compounds, 0.14% hits; active means well fitted curve in the direction sought with a large enough effect; inconclusive means small, poorly fitted or top-dose-only effect, or another doubt; inactive means no such curve, though single readings can be large; an effect the other way counts as inactive or inconclusive; further: nearly all actives have a fitted effect of over 45% in size
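PC12 cells with ecdysone-inducible HTT exon 1 Q103-GFP, induced with 100 nM tebufenozide and co-treated with library compounds in a dose series (1536-well, 1500 cells/well). Cytoprotection read as ATP content by ATPlite luminescence.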
PNC inhibitor = inhibitors of perinucleolar compartment assembly; PC3M PTB-GFP, PNC prevalence imaging, 16 h; stronger effect = lower value; activity change (PNC), negative = inhibition, % at 10 µM; 140,000 compounds, 3.1% hits; AID 2417;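 active means readout at or below -70, meaning at least 70% loss of cells showing the perinucleolar compartment, a nuclear body marking cancer cells; inconclusive means readout between -30 and a set limit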
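Compounds are pinned in duplicate onto adhered PC3M cells stably expressing GFP-tagged PTB and incubated 16 h at 37 C. Cells are then fixed, nuclei stained with Hoechst, and PNC-positive cells counted.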
A number is an active result; - = inactive; ? = inconclusive; . = no result shown; ! = a repeat was not active; [ ] = another dose, or the depositor's remark. Rows were chosen to be rich in hits. Some 11% of all compounds tested hit in one or more screens of this group. Unless noted, the call rests on the fitted dose curve; in most records, active means well fitted inhibition curve with a large enough effect (not every such curve was filed as active); inconclusive means small, poorly fitted or top-dose-only effect, or another doubt; inactive means no such curve, though single readings can be large or run the other way.

SMILES	RGS12 GoLoco inh	HttQ103 aggreg	ALDH1A1 block	HPGD inh	HTT ATP protect	PNC inhibitor
COC(=O)[C@@H]1CC[C@H](C)[C@@H](c2ccc(C)cc2)N1C(=O)c1ccc(/C=N\OC[C@@H](C)[C@H](OCc2ccccc2)C(C)C)cc1	.	.	-[13.5 µM]	.	-[10 µM]	.
O=C(CN1CCN(c2ccc(F)cc2)CC1)c1ccc2c(c1)OCO2	-	-	8.91µM	-	-	?
N=c1n(CCN2CCCCC2)c2ccccc2n1CC(=O)c1ccc(Cl)c(Cl)c1	-	-[9.22 µM]	.	.	-[10 µM]	.
CCc1cc2c(=O)c(-c3ccc(F)cc3)c(C)oc2cc1OCC(=O)O	-	-[9.22 µM]	35.5µM	.	-	.
CSCC(=O)N1CCCC(CNC(=O)c2ccc(-c3ccccc3)cc2)C1 (stereo not given)	-	-[9.22 µM]	3.98µM	.	-[10 µM]	.
O=C(O)c1ccccc1-c1ccccc1C(=O)Nc1ccc2c(c1)Cc1cc(F)ccc1-2	-[14.2 µM]	.	-[13.5 µM]	-	-[10 µM]	.
O=C(CNc1ccc(F)cc1)c1ccccc1	-	-[9.22 µM]	12.6µM	.	-	.
C=CCN1c2ccccc2[C@]23C[C@@H](C(=O)OC)N(S(=O)(=O)c4ccc(Br)cc4)C2=NC(C(=O)OC)=C(C(=O)OC)[C@H]13	-[14.2 µM]	.	-[13.5 µM]	-	-[10 µM]	.
CCc1c(C)sc(NC(=O)c2cc(-c3ccco3)on2)c1C#N	-	-	28µM	?	-	-
CCOC(=O)NC(Nc1nc2ccccc2s1)(C(=O)OCC)C(F)(F)F (stereo not given)	-	-	-	-	-	-
O=C(/C=C/c1ccccc1)Nc1ccc(N2CCCCC2)cc1	-	-	-	-	-[10 µM]	-
C=CCOc1ccc2ccccc2c1/C=N/O	-	-[9.22 µM]	-	2.5µM	-	-
CO/N=C/CC(=O)c1ccc(-c2ccccc2)cc1	-	-[9.22 µM]	?	.	-[1.9 µM]	.
Cn1c(Sc2ccc(-c3cccnc3)n2C)ccc1-c1cccnc1	-[14.2 µM]	.	-[13.5 µM]	-	-[10 µM]	.
Cc1ccc(NC(=O)c2sc3nc4c(c(-c5ccco5)c3c2N)CCC4)cc1	-	-	4.47µM	-	-	-
Cn1c(=O)c2c(nc(N3CCCCCC3)n2CC(=O)c2ccccc2)n(C)c1=O	-	-[9.22 µM]	4.5µM	-	-[10 µM]	-
CCOC(=O)C1=C(C)N(c2ccccc2)C(=O)/C1=C\c1cccs1	-	-	-	-	.	-
COc1cc2nc(CN3CCC(C(O)(c4ccccc4)c4ccccc4)CC3)[nH]c(=O)c2cc1OC	-	-	-	.	-	.
O=C(NCCC[N+]1=CC=N[C@H]1c1ccccc1)N1CCCc2nc(-c3ccc(Br)cc3)ccc21	.	.	-[13.5 µM]	.	-[10 µM]	.
Cc1oc(/N=C/c2c(O)ccc3ccccc23)c(C#N)c1C	-	-	35.5µM	-	-	-
O=C(NNC(=O)c1ccccn1)c1cccc([N+](=O)[O-])c1	-	?	-	.	.	.
CC(=O)OC[C@H]1O[C@@H](O/N=C(\C)CCC(=O)OC[C@@H]2O[C@H](C#Cc3ccccc3)C=C[C@@H]2Oc2ccc(C)cc2)[C@H](OC(C)=O)[C@@H](OC(C)=O)[C@H]1OC(C)=O	.	.	-[13.5 µM]	.	-[10 µM]	.
COC(=O)Oc1ccccc1C(=O)O	-	.	-	?	.	.
NC(=O)c1cc(-c2ccccc2)sc1NC(=O)CN1CCCCC1	-	-	-	?	-[10 µM]	-
O=C(NC1CCc2ccccc21)C1CCN(S(=O)(=O)c2ccc(Cl)cc2)CC1 (stereo not given)	-	?	-	-	-[10 µM]	-
SMILES	RGS12 GoLoco inh	HttQ103 aggreg	ALDH1A1 block	HPGD inh	HTT ATP protect	PNC inhibitor
COc1cccc([C@@H]2Oc3ccc(Br)cc3C(=O)[C@H]2OC(=O)NCc2ccco2)c1	-	.	-	-	-	.
CCOc1ccc(Cc2nccc3cc(OCC)c(OCC)cc23)cc1OCC	-	-	-	-	-	.
O=C1Cn2c(nc3ccccc32)N1c1cccc(C(F)(F)F)c1	-	-[9.22 µM]	-	-	-	-
CC(=O)Nc1ccc(S(=O)(=O)N2CCSC2C(=O)O)cc1 (stereo not given)	-	-[9.22 µM]	18µM	-	-	-
CC(=O)c1ccc(NC(=S)N2c3ccccc3CC2C)cc1 (stereo not given)	-	-	25µM	.	-	.
CC(=O)C1=C(S(=O)(=O)c2ccc(C)cc2)CS(=O)(=O)C1	-	-[9.22 µM]	1.26µM	.	-	.
COCCn1nnnc1C(c1ccc(OC)cc1OC)N1CCN(c2ccccc2)CC1 (stereo not given)	-	-	7.94µM	-	-	-
CCOC(=O)N1CCC(c2cc(=O)n3[nH]c(-c4ccccc4)cc3n2)CC1	-	-	?	?	-[10 µM]	-
COc1cc(CC(=O)Nc2ccccc2N2CCCCC2)cc(OC)c1OC	-	-	-	.	-	.
CC(=O)c1ccccc1OCCn1nnc(-c2ccc(C)cc2)n1	-	20µM	-	?	-[10 µM]	-
CCN(CC)CC(=O)Nc1ccc2c(c1)Nc1ccccc1CC2	-	-	20µM	-	-[0.074 µM]	?
CC1=C/C(=N/O)C([C@H]2C=C(C)CC(C)(C)[C@@H]2O)C(C)(C)C1 (stereo not given in full)	-[14.2 µM]	.	-[13.5 µM]	-	-[10 µM]	.
Cc1ccc(Cn2c(=O)c3ccccc3n3c(CCC(=O)O)nnc23)cc1	.	.	.	.	-	.
C/C(=N\NC(=O)c1ccc(N2CCCC2=O)cc1)c1ccncc1	-	-[9.22 µM]	.	.	-[10 µM]	.
CCOCCCNC(=O)C(c1ccccc1)N(Cc1ccc2c(c1)OCO2)C(=O)CNC(C)=O (stereo not given)	-	-	-	-	-[10 µM]	-
COC(=O)Cn1c(O)c(N=NC(=O)c2ccc3c(c2)OCO3)c2ccccc21	-	-[9.22 µM]	1.8µM	.	-[10 µM]	.
COc1cc(/C=C/CN2CCN(CCC(C)C)C(CCO)C2)ccc1O (stereo not given)	-	-[9.22 µM]	-	.	-[10 µM]	.
CCOc1ccc(NC(=O)C2CC(=O)N(C)C(=Nc3ccc4c(c3)OCO4)S2)cc1 (stereo not given)	-	-	-	-	-[10 µM]	?
O=c1oc2c(O)c(O)cc3c(=O)oc4c(O)c(O)cc1c4c23	28µM!	-	-	0.89µM	-[1.9 µM]	?
C=CCOc1cccc(C2C(C(=O)c3ccco3)=C(O)C(=O)N2CCN2CCOCC2)c1 (stereo not given)	-	-	25µM	-	-	-
COC(=O)c1c(NC(=O)c2nc3ccccc3s2)sc2c1CCN(C(C)=O)C2	-	-	12.6µM	-	-	-
CC[n+]1c(/C=C/c2c[nH]c3ccccc23)ccc2cc(C)ccc21	-	8.9µM	-	.	-	.
Cc1ccc(-c2nc(N)sc2CC(=O)OCC(=O)NCC2CCCO2)cc1 (stereo not given)	-	-	?	31.6µM	.	-
Cc1ccc(S(=O)(=O)NCCC(=O)OCn2nnc3ccccc3c2=O)cc1	-	-	28.2µM	-	-[10 µM]	-
CCCC(=O)C1C(=O)CC(CC(C)SCC)CC1=O (stereo not given)	-	-[9.22 µM]	-	-	-	-
SMILES	RGS12 GoLoco inh	HttQ103 aggreg	ALDH1A1 block	HPGD inh	HTT ATP protect	PNC inhibitor
CCCOC(=O)Nc1ccc(C(N)=O)cc1	-	-	?	-	-	?
Cc1[nH][nH]c(=O)c1C(c1c(C)[nH][nH]c1=O)c1cn(Cc2ccccc2Cl)c2ccccc12	-	-	0.447µM	-	-[10 µM]	-
COc1cccc(-c2csc(N3CCN(C(=O)C4CCCCC4)CC3)n2)c1	-	-	13µM	-	-	-
CO[C@H]1COC(=O)[C@@H](CCSC)NC(=O)C/C=C\[C@@H](C)COC(=O)[C@@H](OCc2ccccc2)/C=C\[C@@H]1C	.	.	?	.	-[10 µM]	.
C=CCOc1ccc(Br)cc1/C=N/O	-	-[9.22 µM]	?	4.5µM	-	-
CCn1c(SCC(=O)Nc2ccc3c(c2)c2ccccc2n3CC)nnc1-c1cnccn1	-	-	-	-	-	-
